Where “and” joins values, the source holds several entries; their conditions need not be identical. Equal values may be shown once. Inconclusive results are not listed. A call without a number means that no potency is given here. More than one record can exist for a structure, and the calls need not agree. Calls of active or inactive are those of the source. Unless noted, calls come from the whole dose curve; as a rule, active = well fitted curve in the direction sought with a large enough effect in the repeat runs; inconclusive = weak or mixed curves; inactive = no such curve, though single readings can be large; an effect the other way counts as inactive or inconclusive.
Key:
[1] = qHTS assay to identify small molecule antagonists of the estrogen receptor alpha (ER-alpha) signaling pathway using the BG1 cell line in the presence of 0.1 nM 17-beta-estradiol - cell viability counter screen (AID 1259241); note: nearly all actives have a fitted effect of over 40% in size; note: potency is the fitted concentration of half-maximal effect
How it was run: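 Following 5 days in phenol red-free medium with charcoal-stripped serum, VM7Luc4E2 cells received test compounds alongside 0.1 nM 17beta-estradiol (final) at 37C for 22 hr. Live cells were then quantified via protease-substrate fluorescence.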

[2] = qHTS assay to identify small molecule antagonists of the androgen receptor (AR) signaling pathway using the MDA cell line in the presence of 0.5 nM R1881 - cell viability counter screen (AID 1259242); note: nearly all actives have a fitted effect of over 45% in size; note: potency is the fitted concentration of half-maximal effect
How it was run: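 Live-cell protease fluorescence, CellTiter-Fluor, 30 min at 37C. Cells: MDA-kb2, 3,000/well, preincubated 5 hr. Compounds plus 0.5 nM R1881 final, 16 hr, 37C, 0% CO2.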

[3] = molecular target: Androgen receptor (Homo sapiens) (UniProt P10275); test: qHTS assay to identify small molecule antagonists of the androgen receptor (AR) signaling pathway using the MDA cell line in the presence of 0.5 nM R1881 (AID 1259243); note: nearly all actives have a fitted effect of over 50% in size; note: potency is the fitted concentration of half-maximal effect
Sequence of Androgen receptor (Homo sapiens) (P10275 whole entry, looked up): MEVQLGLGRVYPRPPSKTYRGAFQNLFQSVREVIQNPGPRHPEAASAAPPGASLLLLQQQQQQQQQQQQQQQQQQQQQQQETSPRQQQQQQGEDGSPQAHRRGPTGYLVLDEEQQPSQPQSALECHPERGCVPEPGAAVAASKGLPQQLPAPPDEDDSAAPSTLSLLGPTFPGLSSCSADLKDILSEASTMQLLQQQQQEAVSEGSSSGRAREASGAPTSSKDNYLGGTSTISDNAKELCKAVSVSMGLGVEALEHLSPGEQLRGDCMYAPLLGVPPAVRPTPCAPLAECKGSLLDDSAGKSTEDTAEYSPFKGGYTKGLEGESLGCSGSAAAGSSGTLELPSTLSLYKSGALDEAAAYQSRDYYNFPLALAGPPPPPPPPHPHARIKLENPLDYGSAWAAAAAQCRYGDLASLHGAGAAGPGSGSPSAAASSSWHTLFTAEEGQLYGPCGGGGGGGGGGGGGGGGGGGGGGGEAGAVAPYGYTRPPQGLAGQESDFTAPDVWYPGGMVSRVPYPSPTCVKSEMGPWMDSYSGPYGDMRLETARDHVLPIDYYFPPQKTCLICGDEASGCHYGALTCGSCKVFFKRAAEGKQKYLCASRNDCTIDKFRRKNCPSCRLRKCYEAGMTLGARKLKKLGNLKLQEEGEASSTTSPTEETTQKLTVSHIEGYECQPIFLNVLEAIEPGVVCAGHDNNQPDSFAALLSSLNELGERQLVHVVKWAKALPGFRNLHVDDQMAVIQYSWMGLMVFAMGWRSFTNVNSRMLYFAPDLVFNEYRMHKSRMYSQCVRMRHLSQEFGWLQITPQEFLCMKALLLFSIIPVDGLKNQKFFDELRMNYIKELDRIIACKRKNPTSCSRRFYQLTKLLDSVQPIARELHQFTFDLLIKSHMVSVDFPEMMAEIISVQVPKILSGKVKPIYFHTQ
How it was run: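 MDA-kb2, MMTV-luc (AR/GR elements); 3,000 cells/well; cpd + 0.5 nM R1881 final; 16 hr 37C, 0% CO2; ONE-Glo 30 min RT; luminescence.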

[4] = qHTS assay to identify small molecule HDAC inhibitors (AID 1259364); note: potency is the fitted concentration of half-maximal effect;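 note: wild-type HCT-116 cells with endogenous class I/II HDAC activity; nearly all actives have a fitted effect of over 45% in size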
How it was run: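 HCT-116 (wild type), 1,500 cells/well, overnight; compound 2 hr 37C 5% CO2; HDAC-Glo I/II reagent 30 min RT; luminescence readout.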

[5] = qHTS assay to identify small molecule HDAC inhibitors - cell viability counter screen (AID 1259365); note: nearly all actives have a fitted effect of over 50% in size; note: potency is the fitted concentration of half-maximal effect
How it was run: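 HCT-116 wild-type, overnight attachment; 2hr drug exposure, 37C; CellTiter-Glo luminescent ATP readout after 30min RT.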

[6] = qHTS assay to identify small molecule agonists of the sonic hedgehog signaling (Shh) pathway - cell viability counter screen (AID 1259366); note: nearly all actives have a fitted effect of over 50% in size; note: potency is the fitted concentration of half-maximal effect
How it was run: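 Compounds in DMSO were pin-transferred onto 3T3 Gli1-Luc cells that had settled 4hr; plates then stood 24hr at 37C and 5% CO2. One hour before the end, CellTiter-Fluor was added and fluorescence recorded.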

[7] = qHTS assay to identify small molecule agonists of the sonic hedgehog signaling (Shh) pathway (AID 1259368; calls by dose curve;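 note: NIH/3T3-derived 3T3Gli1-Luc cells carrying a stable Gli1-driven firefly luciferase reporter; series mostly up to about 92 µM; nearly all actives have a fitted effect of over 15% in size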)
How it was run: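 Read-out: firefly luciferase luminescence from a Gli1 response element reporter stably integrated in NIH/3T3-derived 3T3Gli1-Luc cells, measured 30 min at room temperature after reagent addition. Compound exposure lasted 24 hr at 37 C, 5% CO2.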

[8] = molecular target: Estrogen receptor (Homo sapiens) (UniProt P03372); test: qHTS assay to identify small molecule antagonists of the estrogen receptor alpha (ER-alpha) signaling pathway using the BG1 cell line in the presence of 0.1 nM 17-beta-estradiol (AID 1259244); note: nearly all actives have a fitted effect of over 50% in size; note: potency is the fitted concentration of half-maximal effect
Sequence of Estrogen receptor (Homo sapiens) (P03372 whole entry, looked up): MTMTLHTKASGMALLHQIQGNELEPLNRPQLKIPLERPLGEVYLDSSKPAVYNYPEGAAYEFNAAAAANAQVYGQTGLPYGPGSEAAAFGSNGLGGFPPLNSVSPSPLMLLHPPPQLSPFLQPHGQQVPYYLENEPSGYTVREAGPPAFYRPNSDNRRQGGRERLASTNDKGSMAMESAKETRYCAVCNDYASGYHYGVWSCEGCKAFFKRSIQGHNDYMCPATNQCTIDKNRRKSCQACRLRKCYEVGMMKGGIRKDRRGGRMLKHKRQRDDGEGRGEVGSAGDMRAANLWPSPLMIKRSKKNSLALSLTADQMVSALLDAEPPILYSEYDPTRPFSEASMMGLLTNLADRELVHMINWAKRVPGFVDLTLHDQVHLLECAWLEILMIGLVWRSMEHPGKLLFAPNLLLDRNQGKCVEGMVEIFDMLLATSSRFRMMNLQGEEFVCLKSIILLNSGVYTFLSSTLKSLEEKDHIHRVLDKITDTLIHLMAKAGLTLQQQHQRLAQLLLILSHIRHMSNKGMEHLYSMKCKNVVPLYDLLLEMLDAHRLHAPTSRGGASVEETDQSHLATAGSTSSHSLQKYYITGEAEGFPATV
How it was run: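 Luminescence after ONE-Glo (30 min, room temperature) measured ERE-luciferase activity in VM7Luc4E2 cells treated 22 h with compound and 0.1 nM final 17beta-estradiol as stimulator.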

[9] = qHTS assay to identify small molecule phospholipidosis (PLD) inducers (AID 1259344; active = well fitted curve in the direction sought with a large enough effect; an effect the other way counts as inactive or inconclusive)
How it was run: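 Cells (HepG2, 900 per well) attach for 4 h, receive LipidTOX Red and compound together, incubate 24 h at 37 C, are fixed 30 min with paraformaldehyde/Hoechst, then imaged at one site per well.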

[10] = qHTS assay to identify small molecule antagonists of the sonic hedgehog signaling (Shh) pathway - cell viability counter screen (AID 1259367); note: nearly all actives have a fitted effect of over 55% in size; note: potency is the fitted concentration of half-maximal effect
How it was run: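 Cytotoxicity was assessed in parallel with Shh reporter activity by measuring live-cell protease fluorescence (CellTiter-Fluor) in NIH/3T3 cells stably carrying Gli1-Luc, treated with compound under conditioned medium stimulation for 23 hr plus 1 hr reagent incubation.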

Compound	Potency [1]	Potency [2]	Potency [3]	Potency [4]	Potency [5]	Potency [6]	Potency [7]	Potency [8]	outcome [9]	Potency [10]
COP(=S)(OC)SCn1nnc2ccccc2c1=O	inactive	inactive	23.9 µM (active) and 17.2 µM (active)	inactive	inactive	inactive	inactive	–	–	–
C[C@]12CCC(=O)C=C1CC[C@@H]1[C@@H]2CC[C@@]2(C)[C@H]1CC[C@]2(C)O	inactive	inactive	–	inactive	inactive	inactive	inactive	30.9 µM (active) and inactive	inactive	inactive
CC(C)COC(=O)c1ccccc1C(=O)OCC(C)C	inactive	inactive	–	inactive	inactive	inactive	inactive	inactive	–	inactive
CCCCCCCCCc1ccc(O)cc1	inactive	inactive	–	inactive	inactive	inactive	inactive	inactive	–	inactive
CC(C)(c1ccc(OCC2CO2)cc1)c1ccc(OCC2CO2)cc1 (stereo not drawn)	inactive	inactive	inactive	inactive	inactive	inactive	inactive	inactive	–	inactive
O=C1CCCO1	inactive	inactive	inactive	inactive	inactive	inactive	inactive	–	–	inactive
ClCc1ccccn1	inactive	inactive	–	inactive	inactive	inactive	inactive	inactive	–	inactive
COc1ccc(C=O)cc1OC	inactive	inactive	–	inactive	inactive	inactive	inactive	inactive	–	inactive
CCCCOC(=O)COC(=O)c1ccccc1C(=O)OCCCC	inactive	inactive	–	inactive	inactive	inactive	inactive	inactive	–	inactive
ClC(Cl)=C(Cl)C(Cl)=C(Cl)Cl	inactive	inactive	–	inactive	inactive	inactive	inactive	inactive	–	–
CC(C)Nc1ccc(Nc2ccccc2)cc1	43.1 µM (active)	60.9 µM (active)	–	–	inactive	24.2 µM (active) and 24.3 µM (active)	inactive	21.6 µM (active)	inactive	21.6 µM (active) and 24.3 µM (active)
CC(C)(C#N)N=NC(C)(C)C#N	inactive	inactive	–	inactive	inactive	inactive	inactive	inactive	–	–
CCC[CH2][Sn]([Cl])([CH2]CCC)[CH2]CCC	7.71 µM (active) and 6.11 µM (active)	1.09 µM (active) and 686 nM (active)	–	inactive	19.4 µM (active) and 17.2 µM (active)	217 nM (active) and 386 nM (active)	inactive	487 nM (active) and 433 nM (active)	–	487 nM (active) and 770 nM (active)
c1ccc2c(c1)Nc1ccccc1S2	inactive	inactive	–	inactive	inactive	inactive	inactive	inactive	inactive	–
Cc1ccc([N+](=O)[O-])cc1	inactive	inactive	–	inactive	inactive	inactive	inactive	inactive	–	inactive
O=C(O)c1nn(Cc2ccc(Cl)cc2Cl)c2ccccc12	inactive	inactive	inactive	inactive	inactive	inactive	inactive	inactive	inactive	inactive
COc1ccc(O)c(C(C)(C)C)c1	inactive	inactive	–	inactive	inactive	inactive	inactive	inactive	–	inactive
Cc1cccc(N=Nc2ccc(N(C)C)cc2)c1	27.3 µM (active)	inactive	–	3.5 µM (active) and 6.86 µM (active)	inactive	35 µM (active)	–	inactive	–	–
CCN(CC)C(=O)C(C)Oc1cccc2ccccc12 (stereo not drawn)	inactive	inactive	–	inactive	inactive	inactive	inactive	61.1 µM (active)	–	inactive
Clc1cccc(C(Cl)(Cl)Cl)n1	inactive	inactive	inactive	inactive	inactive	inactive	inactive	inactive	–	inactive
C=C(C)C#N	inactive	inactive	–	inactive	inactive	inactive	inactive	inactive	–	inactive
CN(C)P(=O)(N(C)C)N(C)C	inactive	inactive	–	inactive	inactive	inactive	inactive	inactive	–	inactive
CC1=C(C(=O)Nc2ccccc2)SCCO1	inactive	inactive	inactive	24.7 µM (active) and 27.3 µM (active)	inactive	inactive	inactive	inactive	–	inactive
CCCCOCC1CO1 (stereo not drawn)	inactive	inactive	–	inactive	inactive	inactive	inactive	inactive	–	inactive
C=CC(Cl)CCl (stereo not drawn)	inactive	inactive	inactive	inactive	inactive	inactive	inactive	–	–	–
CC[n+]1c(-c2ccccc2)c2cc(N)ccc2c2ccc(N)cc21	30.5 µM (active)	24.2 µM (active) and 13.3 µM (active)	–	inactive	inactive	54.2 µM (active) and inactive	inactive	27.2 µM (active) and 21.1 µM (active)	inactive	48.3 µM (active) and inactive

Compound	Potency [1]	Potency [2]	Potency [3]	Potency [4]	Potency [5]	Potency [6]	Potency [7]	Potency [8]	outcome [9]	Potency [10]
CCOP(=S)(OCC)SCn1c(=O)oc2cc(Cl)ccc21	inactive	inactive	–	inactive	inactive	inactive	inactive	inactive	–	inactive
C[N+](C)(C)CC(=O)[O-]	inactive	inactive	–	inactive	inactive	inactive	inactive	inactive	inactive	inactive
COP(=S)(OC)Oc1ccc(Sc2ccc(OP(=S)(OC)OC)cc2)cc1	inactive	inactive	61.1 µM (active) and inactive	inactive	inactive	inactive	inactive	61.1 µM (active) and inactive	inactive	inactive
N#Cc1nn(-c2c(Cl)cc(C(F)(F)F)cc2Cl)c(N)c1S(=O)C(F)(F)F (stereo not drawn)	inactive	inactive	9.75 µM (active) and 15 µM (active)	inactive	inactive	inactive	inactive	6.9 µM (active) and 21.1 µM (active)	inactive	inactive
CC(C)=CC1C(C(=O)OCN2C(=O)C3=C(CCCC3)C2=O)C1(C)C (stereo not drawn)	inactive	inactive	inactive	inactive	inactive	inactive	inactive	–	inactive	inactive
CC(C)CON=O	inactive	inactive	–	inactive	inactive	inactive	inactive	inactive	–	inactive
C[N+](C)(C)C	inactive	inactive	–	inactive	inactive	inactive	inactive	inactive	–	inactive
CCOP(=S)(OCC)OP(=S)(OCC)OCC	inactive	inactive	inactive	inactive	inactive	inactive	inactive	–	–	inactive
C[N+](C)(C)CC(=O)O	inactive	inactive	–	inactive	inactive	inactive	inactive	inactive	inactive	inactive
O=[N+]([O-])c1ccc(Cl)c([N+](=O)[O-])c1	27.7 µM (active) and 54.5 µM (active)	24.7 µM (active) and 21.7 µM (active)	12.4 µM (active)	inactive	–	5.53 µM (active) and 13.7 µM (active)	inactive	31.1 µM (active) and 43.3 µM (active)	–	–
Cc1ccc(N=CN(C)C=Nc2ccc(C)cc2C)c(C)c1	inactive	inactive	–	inactive	inactive	inactive	inactive	inactive	inactive	inactive
CC(C)Nc1nc(Cl)nc(NC(C)C)n1	inactive	inactive	–	inactive	inactive	inactive	inactive	inactive	–	–
Oc1ccc(Cl)cc1Cc1ccccc1	inactive	–	12.2 µM (active) and 4.38 µM (active)	inactive	inactive	55.1 µM (active) and inactive	inactive	–	inactive	inactive
CSc1nc(NC(C)C)nc(NC(C)C)n1	inactive	inactive	–	inactive	inactive	inactive	inactive	inactive	–	–
Oc1ccc(Cl)cc1Cl	inactive	inactive	–	inactive	inactive	inactive	inactive	inactive	–	–
CCC1(c2ccc(N)cc2)CCC(=O)NC1=O (stereo not drawn)	inactive	–	inactive	inactive	inactive	inactive	inactive	inactive	inactive	inactive
[Cl-].[Cl-].[Cl-].[Fe+3]	inactive	inactive	–	inactive	inactive	inactive	inactive	–	–	inactive
CS(=O)(=O)NC(=O)c1cc(Oc2ccc(C(F)(F)F)cc2Cl)ccc1[N+](=O)[O-]	inactive	inactive	–	inactive	inactive	inactive	inactive	–	–	–
CCNCC	inactive	inactive	–	inactive	inactive	inactive	inactive	–	–	inactive
ClC(Cl)(Cl)c1ccccc1	inactive	inactive	–	inactive	inactive	inactive	inactive	inactive	–	–
Cl	inactive	inactive	–	inactive	inactive	inactive	inactive	–	–	inactive
O=NN1CCOCC1	inactive	inactive	–	inactive	inactive	inactive	inactive	inactive	–	–
CN(C)c1ccccc1	inactive	inactive	–	inactive	inactive	inactive	inactive	–	–	inactive
Brc1ccc(Br)cc1	inactive	inactive	–	inactive	inactive	inactive	inactive	–	–	–
CC1(C)Cc2cccc(O)c2O1	inactive	inactive	–	inactive	inactive	inactive	inactive	inactive	–	–

Source: PubChem BioAssay (Tox21)
